Source: PubChem
CHOP inh = blocks CHOP induction under ER stress; CHO-K1 CHOP-promoter luciferase, tunicamycin-induced, 15-18 h; inhibition, % at 10 µM; 3.8% of 220,000 active; AID 2732;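 active = compounds that reduced the stress-induced luciferase reporter signal by more than about 70% of percent inhibition, limit read from the data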
S1P4 agonist = human S1P4 receptor agonism; O95977; AID 1509; activation, % at 4.98 µM; S1P4-expressing cell line, agonist reporter assay; 0.35% of 220,000 active; in the data active = activation above about 11%
S1P4 antagonist = antagonists of human S1P4 receptor. S1P4-expressing cells, antagonist mode, reporter read-out. inhibition, % at 4.98 µM. O95977. AID 1510. 0.26% of 220,000 active; in the data active = inhibition above about 29%
Hsp70 act = switches on Hsp70 transcription. 0.04% of 200,000 active. activation, % at 10 µM. HeLa Hsp70 promoter luciferase reporter, luminescence; scaled: vehicle 0, proteasome-inhibitor control 100%. AID 1203;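 active = activation above the mean across all tested compounds plus 3 SD, cutoff set per campaign, cut at about 5.5% in these data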
S1P4 agonist cf = confirmation of human S1P4 receptor agonists. shares compounds with S1P4 agonist. S1P4 agonist cell-based reporter assay. activation, % at 4.98 µM. 7% of 740 active. AID 1523; in the data active = activation above about 12%
S1P1 ag = activates human S1P1, counter-screen for S1P4 agonists. 4% of 740 active. activation, % at 4.98 µM. AID 1563. shares compounds with S1P4 agonist. S1P1 agonist cell-based assay, activation; in the data active = activation above about 21%
Target sequence (P21453 whole entry, looked up): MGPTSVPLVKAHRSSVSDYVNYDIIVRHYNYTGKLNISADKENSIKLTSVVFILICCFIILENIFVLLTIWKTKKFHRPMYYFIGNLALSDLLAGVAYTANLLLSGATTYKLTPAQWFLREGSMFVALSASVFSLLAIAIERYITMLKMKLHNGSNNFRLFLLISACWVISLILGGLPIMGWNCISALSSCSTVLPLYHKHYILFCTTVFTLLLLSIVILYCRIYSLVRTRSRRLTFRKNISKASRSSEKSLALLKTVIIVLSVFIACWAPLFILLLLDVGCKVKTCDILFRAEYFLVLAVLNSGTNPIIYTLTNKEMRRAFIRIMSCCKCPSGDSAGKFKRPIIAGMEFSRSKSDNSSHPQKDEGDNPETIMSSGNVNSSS
Hits are given with their value; n = inactive; x = no result shown. Hits are enriched below; roughly 4.2% of the tested compounds scored in any of these assays.

SMILES	CHOP inh	S1P4 agonist	S1P4 antagonist	Hsp70 act	S1P4 agonist cf	S1P1 ag
O=C1CC(Sc2nnc(-c3ccccc3)o2)C(=O)N1c1ccccc1 (stereo unspecified)	n	n	n	n	x	x
CCOc1ccc2nc(NC(=O)c3cnc(C)cn3)sc2c1	n	n	n	n	x	x
CCN(CC)CC(=O)NCC1(c2ccccc2)CCOCC1	n	n	n	n	x	x
Cc1ccc(-c2cc(-c3cccc(F)c3)n[nH]2)c(O)c1	n	n	n	n	x	x
Cc1ccc(CNC(=O)C2CC(c3ccc([N+](=O)[O-])cc3)=NO2)cc1 (stereo unspecified)	n	25	n	n	n	n
Cc1ccc(-c2cc(C(=O)Nc3ccc(S(=O)(=O)Nc4onc(C)c4C)cc3)c3ccccc3n2)cc1	n	n	n	n	x	x
C=CCn1c(SC)nnc1-c1ccc2ncccc2c1	n	n	n	x	x	x
CC(OC(=O)c1cc2sccc2n1C)C(=O)NCc1cccs1 (stereo unspecified)	n	22	n	n	n	n
O=C(CN1CCOCC1)Nc1scc2c1c(=O)oc1ccccc12	n	23	n	x	n	n
CC(C)C(=O)NC(=S)Nc1ccccc1C(=O)NC1CCCCC1	n	58	n	n	n	n
Cc1nn(C(=O)c2ccco2)c(C)c1Sc1ccc(Br)cc1	n	n	n	n	x	x
CS(=O)(=O)Nc1ccc(C(=O)N2CCN(c3ccccc3)CC2)cc1	n	56	n	n	n	n
CC/C(O)=C1\C(=O)CCCC1=NCc1nc2ccccc2[nH]1	n	209	n	n	n	n
COc1ccc(-c2nnc(SCC(=O)Nc3cc(S(=O)(=O)N4CCCCC4)ccc3Cl)n2N)cc1	n	n	n	n	x	x
CC(=O)OCCNc1cc(SCc2ccco2)c2nonc2c1[N+](=O)[O-]	n	n	n	n	x	x
CC/C(=N\O)c1c(O)c2c(n(-c3ccccc3)c1=O)CCCC2	n	22	n	n	n	n
O=C(Nc1cccc(F)c1)/C(=C\c1ccco1)NC(=O)c1cccs1	n	n	n	n	x	x
CCOC(=O)c1sc(NC(C)=O)nc1C	n	n	n	n	x	x
Cc1cc(Nc2cc(F)ccc2C)n2nc(C)nc2n1	n	14	n	n	n	n
CCN(CC)CCOC(=O)c1ccc(N/C=C(/C#N)c2nc(-c3ccc(OC)c(OC)c3)cs2)cc1	n	n	n	x	x	x
CCOC(=O)c1c(C)[nH]c(C2=NNC(=Nc3ccccc3)SC2)c1C	n	62	n	n	n	n
Clc1ccccc1OCc1nnc(-c2ccccc2Br)o1	n	n	n	n	x	x
CCOc1ccccc1-n1c(SCC(N)=O)nnc1-c1ccco1	n	n	n	n	x	x
O=[N+]([O-])c1ccc(N2CCN(C(=S)Nc3cccc(F)c3)CC2)cc1	n	n	n	n	x	x
Cc1nn(C)cc1CN(C)Cc1c(C(=O)N(C)Cc2ccccc2)nc2ccccn12	n	n	n	n	x	x
SMILES	CHOP inh	S1P4 agonist	S1P4 antagonist	Hsp70 act	S1P4 agonist cf	S1P1 ag
COC(=O)CCCNc1ncccc1[N+](=O)[O-]	n	48	n	n	n	n
CCOC(=O)c1sc(-c2ccccc2)cc1NC(=O)Nc1ccccc1	n	25	n	n	n	n
O=C(COC(=O)c1ccccn1)NCc1ccccc1Cl	n	27	n	n	n	n
COc1ccccc1NC(=O)c1ccc([N+](=O)[O-])cc1[N+](=O)[O-]	n	n	n	n	x	x
O=c1ccc(=O)n2n1CC(O)C2	n	n	n	n	x	x
CC(=O)c1ccc(Nc2c3c(nc4ccccc24)CCCC3)cc1	n	27	n	x	n	n
COc1ccc(N2CCN(Cc3cc(=O)oc4cc(-c5ccccc5)c(O)cc34)CC2)cc1	n	n	n	n	x	x
NC(=S)NNC(=O)c1cc(C(F)(F)F)cc(C(F)(F)F)c1	n	77	n	x	n	n
Cc1cc(=O)[nH]c(N/N=C/c2c(O)n(-c3ccccc3)c(=O)c3ccccc23)n1	n	29	n	n	n	n
COC(=O)c1ccc(NC(=O)c2ccccc2)o1	n	25	n	n	n	n
COCCn1c(=NC(=O)CSC(C)=O)sc2cc(F)ccc21	n	n	n	n	x	x
Cc1ccc(S(=O)(=O)/N=C2\CN(C)C(=O)N2C)cc1	n	16	n	n	n	n
O=C(NNS(=O)(=O)c1ccccc1)c1cccs1	n	n	n	n	x	x
O=C(O)CNC(=O)C(c1ccccc1)c1ccccc1	n	n	n	x	x	x
CC(C)(C)c1ccc(C(=O)NCC(=O)OCc2ccc([N+](=O)[O-])cc2)cc1	n	14	n	n	n	n
O=C(Nc1ccn(Cc2ccccc2)n1)c1cccc(Cn2cc([N+](=O)[O-])cn2)c1	n	13	n	n	n	n
CCCCNC(=O)CC1S/C(=N/N=C/c2ccc(OC)cc2)NC1=O (stereo unspecified)	n	12	n	n	n	n
COc1ccc(OCCSc2nc(-c3ccccc3)cc(=O)[nH]2)cc1	n	31	n	n	n	n
CC(C)CCOP(=O)(c1ccccc1)c1ccccc1	n	58	n	n	n	n
Fc1ccc(-c2nnc3ccccn23)cc1	n	29	n	n	n	n
COc1ccc(-c2nnn(CC(=O)N(CCCN3CCOCC3)C(C(=O)NC3CCCC3)c3ccco3)n2)cc1 (stereo unspecified)	n	14	n	n	n	n
Cc1cc(Cl)ccc1NC(=O)Nc1c(C)n(-c2ccccc2)c(=O)n1C	n	n	n	n	x	x
O=C(CSc1nc2ncc(Br)cc2[nH]1)Nc1ccc2c(c1)OCO2	n	29	n	n	n	n
CSC1=C(C#N)C(=O)NC(c2ccccc2O)S1 (stereo unspecified)	n	n	n	x	x	x
COc1ccc(NC(=S)c2ccncc2)cc1	n	19	n	n	n	n
SMILES	CHOP inh	S1P4 agonist	S1P4 antagonist	Hsp70 act	S1P4 agonist cf	S1P1 ag
Nn1cc(-c2ccccc2)nc1SCC(=O)NCC(F)(F)F	n	14	n	n	n	n
Cn1c(=O)oc2cc(S(=O)(=O)N3CCC(C(=O)NCCc4ccccc4)CC3)ccc21	n	14	n	x	n	n
Cc1nc([N+](=O)[O-])c(Br)n1CC(=O)c1ccccc1	n	n	n	n	x	x
CCOC(=O)N/N=C\C=C\c1ccco1	n	n	n	n	x	x
COc1ccc(OC)c(NC(=O)c2cc3ccccc3o2)c1	n	n	n	n	x	x
CC(=O)Oc1ccc2c(c1)O/C(=C\c1ccncc1)C2=O	n	n	n	x	x	x
CCC(Cc1ccccc1)NC(=O)Cn1ncc2ccsc2c1=O (stereo unspecified)	n	n	n	n	x	x
O=C(NCc1ccccc1)C(c1ccc(F)cc1)N(Cc1ccco1)C(=O)c1ccccn1 (stereo unspecified)	n	40	n	n	n	n
CCCN(CCC)c1ccc(/C=C/c2ccc3cc(OCC)ccc3n2)cc1	n	17	n	x	30	47
CCOC(=O)Cn1nc(C)c(NC(=O)COc2cccc(Cl)c2)c1C	n	12	n	n	n	n
Cn1c(-c2cc3ccc(OC(=O)C(C)(C)C)cc3oc2=O)nc2ccccc21	n	24	n	n	18	n
